# Experimental data reported in PubChem BioAssay (EPA / NIEHS).
# The source made the active and inactive calls. How the source made its calls: active means hit-call score of the fitted dose curve at least 0.9, where 1 is the maximum; inactive means score below 0.9.
# Target: Nuclear respiratory factor 1 (Homo sapiens) (UniProt Q16656)
# Test: ATG_NRF1_CIS: Attagene CIS-FACTORIAL HepG2 Assay for human Nuclear Respiratory Factor 1 (NRF1) Orphan Gene (AID 2282987)
# Conditions: HepG2 NRF1 cis-element reporter, Attagene multiplex; actives raise or lower the signal
# In short: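 Using DMSO as baseline, gain- or loss-of-signal was fitted for reporter mRNA levels in HepG2 cells transiently transfected with cis-regulated reporter units. Samples were taken 24 h after dosing and read by RT-PCR with capillary electrophoresis.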
# Chain of Nuclear respiratory factor 1 (Homo sapiens) (Q16656 whole entry, looked up): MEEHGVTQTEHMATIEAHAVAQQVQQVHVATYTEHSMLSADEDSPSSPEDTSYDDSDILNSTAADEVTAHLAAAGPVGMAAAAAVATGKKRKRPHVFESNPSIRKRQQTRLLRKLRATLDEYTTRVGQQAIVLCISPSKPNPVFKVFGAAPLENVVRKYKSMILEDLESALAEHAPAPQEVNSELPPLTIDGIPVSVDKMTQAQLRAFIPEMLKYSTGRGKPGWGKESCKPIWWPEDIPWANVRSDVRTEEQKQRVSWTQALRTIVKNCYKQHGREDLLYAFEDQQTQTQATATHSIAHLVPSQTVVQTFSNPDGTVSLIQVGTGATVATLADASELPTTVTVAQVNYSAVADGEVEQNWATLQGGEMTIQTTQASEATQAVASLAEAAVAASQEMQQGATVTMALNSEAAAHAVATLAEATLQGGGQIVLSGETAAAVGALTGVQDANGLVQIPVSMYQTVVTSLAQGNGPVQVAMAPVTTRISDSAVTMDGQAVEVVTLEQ
row,SMILES,outcome
1,CC[C@H](C)[C@H]1O[C@]2(C=C[C@@H]1C)C[C@@H]1C[C@@H](C/C=C(\C)[C@@H](O[C@H]3C[C@H](OC)[C@@H](O[C@H]4C[C@H](OC)[C@@H](NC)[C@H](C)O4)[C@H](C)O3)[C@@H](C)/C=C/C=C3\CO[C@@H]4[C@H](O)C(C)=C[C@@H](C(=O)O1)[C@]34O)O2,inactive
2,C[N+]1(C)CCCCC1,inactive
3,CCOP(=O)(OCC)Oc1cc(C)nc(C(C)C)n1,inactive
4,CCCCOC(=O)c1ccccc1C(=O)O,inactive
5,CC(C1CC1)C(O)(Cn1cncn1)c1ccc(Cl)cc1 (stereo unspecified),inactive

# Test system: not listed separately
# Test: ATG_NFI_CIS: Attagene CIS-FACTORIAL HepG2 Assay for human Nuclear Factor I (NFI) (AID 2282989)
# Conditions: HepG2 cis-regulatory reporter, NFI response element transcription; actives raise or lower the signal
# In short: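 Transfected HepG2 liver cells, exposed 24 h, supplied total RNA for oligo(dT) reverse transcription and reporter-specific PCR. Labelled, HpaI-cut fragments were sized by capillary electrophoresis; DMSO set the baseline for bidirectional fitting.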
SMILES,outcome,AC50
CCc1cnc(C2=NC(C)(C(C)C)C(=O)N2)c(C(=O)O)c1 (stereo unspecified),inactive,–
CSc1nnc(C(C)(C)C)c(=O)n1N,inactive,–
CC(C)[C@H](C(=O)O[C@H](C#N)c1cccc(Oc2ccccc2)c1)c1ccc(Cl)cc1,inactive,–
S=C1NCCN1,inactive,–
O=c1ccc(=O)[nH][nH]1,inactive,–
COP(=O)(NC(C)=O)SC (stereo unspecified),inactive,–
CCOP(=S)(OCC)Oc1cc(C)nc(C(C)C)n1,inactive,–
CCOC(=O)CC(SP(=O)(OC)OC)C(=O)OCC (stereo unspecified),inactive,–
CC(Oc1cccc(Cl)c1)C(=O)O (stereo unspecified),inactive,–
CCOP(=S)(OCC)SCCSCC,inactive,–
CSc1nc(NC(C)C)nc(NC(C)C)n1,inactive,–
CCC(CC)Nc1c([N+](=O)[O-])cc(C)c(C)c1[N+](=O)[O-],inactive,–
CON=C(C(=O)OC)c1ccccc1CON=C(C)c1cccc(C(F)(F)F)c1,inactive,–
CNC(=O)Oc1cccc2c1OC(C)(C)O2,–,50 µM (active)
CN(C)NC(=O)CCC(=O)O,inactive,–
Cc1cc(C2CC2)nc(Nc2ccccc2)n1,–,29.3 µM (active)
C#CC(C)(C)NC(=O)c1cc(Cl)cc(Cl)c1,inactive,–
CC(=NC#N)N(C)Cc1ccc(Cl)nc1,inactive,–

SMILES,outcome,AC50
CCOP(=S)(OCC)Oc1ccc([N+](=O)[O-])cc1,inactive,–
O=C(O)c1cc(Oc2ccc(C(F)(F)F)cc2Cl)ccc1[N+](=O)[O-],inactive,–
CCCOc1nn(C(=O)NS(=O)(=O)c2ccccc2C(=O)OC)c(=O)n1C,inactive,–
CCOP(=O)(SC(C)CC)N1CCSC1=O (stereo unspecified),inactive,–
COP(=O)(OC)SCn1c(=O)oc2cc(Cl)cnc21,inactive,–
CCCSP(=O)(OCC)Oc1ccc(Br)cc1Cl (stereo unspecified),inactive,–
CCc1cccc(CC)c1N(COC)C(=O)CCl,inactive,–
FC(F)C(F)(F)OCC(Cn1cncn1)c1ccc(Cl)cc1Cl (stereo unspecified),inactive,–
C[Si](Cn1cncn1)(c1ccc(F)cc1)c1ccc(F)cc1,inactive,–
CNc1cnn(-c2cccc(C(F)(F)F)c2)c(=O)c1Cl,inactive,–
CN(C)C(=O)Nc1cccc(C(F)(F)F)c1,inactive,–
CC(C)N(C(=O)SCC(Cl)=C(Cl)Cl)C(C)C,inactive,–
CCNc1nc(Cl)nc(NC(C)(C)C#N)n1,inactive,–
CC[C@H](C)[C@H]1O[C@]2(C=C[C@@H]1C)C[C@@H]1C[C@@H](C/C=C(\C)[C@@H](O[C@H]3C[C@H](OC)[C@@H](O[C@H]4C[C@H](OC)[C@@H](NC)[C@H](C)O4)[C@H](C)O3)[C@@H](C)/C=C/C=C3\CO[C@@H]4[C@H](O)C(C)=C[C@@H](C(=O)O1)[C@]34O)O2,inactive,–
C[N+]1(C)CCCCC1,inactive,–
CCOP(=O)(OCC)Oc1cc(C)nc(C(C)C)n1,inactive,–
CCCCOC(=O)c1ccccc1C(=O)O,inactive,–
CC(C1CC1)C(O)(Cn1cncn1)c1ccc(Cl)cc1 (stereo unspecified),inactive,–
